KinaseGlo FLuc = Kinase-Glo luciferase inhibition (counter-screen); Kinase-Glo luciferase, ATP luminescence, 8 min; Potency, µM (series often up to 38.3 µM), without a hit: at the top dose activity change, negative = inhibition, most hits filed as inhibitors; Q27757; AID 1379; 200,000 compounds, 0.28% hits; further: on the % scale 0 is the no-effect control and ±100 the full control effect; nearly all actives have a fitted effect of over 60% in size
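Substrate mix (final 50 mM imidazole pH 7.2, 50 mM KCl, 7 mM MgCl2, 10 uM ATP, 0.01% Tween 20, 0.05% BSA) plus pin-tool compound, then Kinase-Glo detection mix; 8 min ambient, luminescence read.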
SMN2 splice up = increases expression of the SMN2 splice variant; HEK293 SMN2-luciferase splicing reporter, luminescence, 30-36 h; Potency, µM (titrated, usually from 46.1 µM), for inactives: top-dose activity change, positive = activation, actives largely listed as activators; 210,000 compounds, 2.8% hits; AID 1458; further: % of control where 0% means no effect; nearly all actives have a fitted effect of over 55% in size
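HEK293 cells carry an SMN2 […]–luciferase reporter in which exon 7 inclusion puts luciferase in frame. Cells were plated 10-12 h before compound addition, then incubated 30-36 h at 37C. ONE-Glo luminescence was read; sodium butyrate at 4.5 mM final served as control.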
NPC1 prom act = activators of NPC1 promoter; 320,000 compounds, 2.4% hits; AID 485313; Potency, µM (highest dose often 9.22 µM), without a hit: top-dose activation, actives largely listed as activators; Huh7 NPC1 promoter luciferase reporter, 24 h; further: % of control where 0% means no effect; nearly all actives have a fitted effect of over 60% in size
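NPC1 promoter–luciferase Huh7 cells; 24 h compound; luminescence.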
Rab9 prom act = activates the Rab9 promoter. Huh7 Rab9 promoter-luciferase reporter, luminescence, 24 h. Potency, µM (doses to about 9.22 µM), without a hit: top-dose activation, negative = inhibition, usual class: activators. 320,000 compounds, 2.8% hits; further: % of control where 0% means no effect; nearly all actives have a fitted effect of over 60% in size
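Using Huh7 cells stably transfected with Rab9 promoter–luciferase, compounds were incubated 24 h at 37 °C, 5% CO2; luciferase luminescence was read 10 min after reagent addition.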
ELG1 genotox = inducers of genotoxicity in HEK293T ELG1-luciferase cells; HEK293T ELG1-luciferase reporter, luminescence, 16 h; 330,000 compounds, 1.3% hits; Potency, µM (highest dose often 46 µM), for the others: top-dose activity change, positive = activation, usual class: activators; further: % of control where 0% means no effect; nearly all actives have a fitted effect of over 60% in size
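Genotoxic stress is detected as increased luminescence from luciferase-tagged ELG1 in HEK293T cells, measured with ONE-Glo after a 16 hr treatment at 37 °C.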
FLuc counter = inhibits or activates purified firefly luciferase, miR-21 counter-screen | P08659 | purified FLuc, Km substrates, luminescence inhibition | Potency, µM (series often up to 57.5 µM), for the others: top-dose activity change, negative = inhibition, usual class: inhibitors | 360,000 compounds, 6.9% hits | AID 588342;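 further: plate controls were vehicle for no effect and reference inhibitor for full effect; nearly all actives have a fitted effect of over 55% in size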
Target sequence (P08659 whole entry, looked up): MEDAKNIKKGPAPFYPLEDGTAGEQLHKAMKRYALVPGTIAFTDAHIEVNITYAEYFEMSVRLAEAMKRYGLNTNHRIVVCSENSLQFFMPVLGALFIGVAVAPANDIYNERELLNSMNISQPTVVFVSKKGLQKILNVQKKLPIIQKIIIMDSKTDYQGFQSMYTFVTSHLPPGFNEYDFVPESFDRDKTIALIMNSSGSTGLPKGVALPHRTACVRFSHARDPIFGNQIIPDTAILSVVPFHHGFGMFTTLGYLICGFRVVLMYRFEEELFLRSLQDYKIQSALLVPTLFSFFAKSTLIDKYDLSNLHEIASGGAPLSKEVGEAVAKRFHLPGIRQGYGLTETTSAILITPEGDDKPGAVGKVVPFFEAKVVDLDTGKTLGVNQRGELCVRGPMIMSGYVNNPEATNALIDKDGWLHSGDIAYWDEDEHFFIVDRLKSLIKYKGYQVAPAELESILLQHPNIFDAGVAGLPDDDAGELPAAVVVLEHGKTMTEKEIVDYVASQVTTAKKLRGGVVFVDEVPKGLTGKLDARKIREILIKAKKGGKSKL
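Purified P. pyralis luciferase, 10 nM final, with Km-level 10 uM D-luciferin and 10 uM ATP in 50 mM Tris acetate pH 7.5, 10 mM Mg acetate, 0.01% Tween-20, 0.05% BSA; 6-point qHTS titration about 60 µM downward; luminescence read.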
* = called active by the depositor; [ ] = remark or other dose. An excerpt weighted towards active compounds, which were near 7.5% of everything screened. The call rests on the fitted dose curve; in most records, active means well fitted curve in the direction sought with a large enough effect; inconclusive means small, poorly fitted or top-dose-only effect, or another doubt; inactive means no such curve, though single readings can be large; an effect the other way counts as inactive or inconclusive. Potency means the concentration at half of the fitted maximal effect.

What do the screens show for `COc1cccc([C@@H]2Oc3ccc(OC)cc3C[C@H]2OC(=O)Nc2ccc(OC(F)F)cc2)c1`?
KinaseGlo FLuc: -2.0%; SMN2 splice up: -11.7%

What do the screens show for `Cn1c(CCNC(=O)C2CCCCC2)nc2cc(NC(=O)c3cccs3)ccc21`?
KinaseGlo FLuc: 0.5%; SMN2 splice up: 11.4%; NPC1 prom act: 7.2%; Rab9 prom act: 7.3%; ELG1 genotox: inconclusive; FLuc counter: 0.9%

How did O=C(O)CSc1nc(-c2ccccc2)nc2c1oc1ccccc12 do in these assays?
KinaseGlo FLuc: -3.7%; SMN2 splice up: -7.1%; NPC1 prom act: 3.0%; Rab9 prom act: -2.9%; ELG1 genotox: -0.3%; FLuc counter: 21.3µM*

What do the screens show for `CC(C)(C)NC(=O)CN(C(=O)CCC(=O)Nc1nccs1)c1cccc(C(F)(F)F)c1`?
NPC1 prom act: 0.8%; Rab9 prom act: -1.5%; ELG1 genotox: -4.1%; FLuc counter: -1.6%

What do the screens show for `Cc1cc2c(cc1S(=O)(=O)C(C)CC(=O)NC1CCC(C)CC1)OCC(=O)N2` (centres undefined)?
FLuc counter: 2.0%

How did CCN(CC)C(=O)CSc1ncnc2c1nnn2-c1ccc(F)cc1 do in these assays?
KinaseGlo FLuc: 0.0%; SMN2 splice up: -9.9%; NPC1 prom act: -1.1%; Rab9 prom act: -2.5%; ELG1 genotox: 2.5%; FLuc counter: 13.5µM*

What do the screens show for `Cc1ccc(C(=O)Sc2cccccc2=O)cc1`?
NPC1 prom act: -39.3%; Rab9 prom act: -52.2%; ELG1 genotox: 6.51µM*; FLuc counter: 3.01µM*

Results for COC(=O)c1c(NC(=O)COc2ccc(OC)cc2)sc2c1CCC(C)C2 (centres undefined) ?
SMN2 splice up: 0.2%; FLuc counter: -3.5%

How did Cc1ccc(C(=O)Nc2ccc3c(c2)ncn3C)cc1 do in these assays?
KinaseGlo FLuc: 1.4%; SMN2 splice up: 2.51µM*; NPC1 prom act: 3.16µM*; Rab9 prom act: 3.98µM*; ELG1 genotox: inconclusive; FLuc counter: -2.8%[2.3 µM]

What do the screens show for `CC(C)Oc1ncnc2c1[nH]c1ccccc12`?
NPC1 prom act: -8.9%; Rab9 prom act: -15.6%; ELG1 genotox: -2.0%; FLuc counter: 15.1µM*

What do the screens show for `COc1ccc(/C=C2/SC(=S)N(CCC(=O)N3CCN(C)CC3)C2=O)cc1`?
NPC1 prom act: -4.8%; Rab9 prom act: 4.0%; ELG1 genotox: -8.9%; FLuc counter: inconclusive

How did O=C(NC1=NC2CCCCC2N1)c1ccccc1 (centres undefined) do in these assays?
KinaseGlo FLuc: inconclusive; SMN2 splice up: 15.1%; NPC1 prom act: 0.398µM*; Rab9 prom act: 0.316µM*; ELG1 genotox: 0.581µM*; FLuc counter: 1.51µM*

How did COc1ccc(NC(=O)c2cn(CCC#N)nc2-c2cc3ccccc3o2)cc1 do in these assays?
KinaseGlo FLuc: -0.5%; SMN2 splice up: -6.3%; NPC1 prom act: -1.3%; Rab9 prom act: -16.3%; ELG1 genotox: 7.4%; FLuc counter: -1.5%

Results for Cc1ccccc1-c1ccc(C=Nc2c(C)n(C)n(-c3ccccc3)c2=O)o1 ?
KinaseGlo FLuc: -10.3%; SMN2 splice up: -34.1%; NPC1 prom act: 2.4%; Rab9 prom act: 2.4%; ELG1 genotox: 2.7%; FLuc counter: 4.78µM*

How did O=C(O)Cc1sc(Nc2ccc(Cl)cc2)nc1-c1cccs1 do in these assays?
KinaseGlo FLuc: -7.3%; SMN2 splice up: 14.1µM*; NPC1 prom act: inconclusive; Rab9 prom act: 3.55µM*; ELG1 genotox: inconclusive; FLuc counter: 13.5µM*

How did COc1cccc(NC(=O)c2ccc(NC(C)=O)cc2)c1 do in these assays?
KinaseGlo FLuc: -2.5%; SMN2 splice up: -3.7%; NPC1 prom act: 18.1%; Rab9 prom act: inconclusive; ELG1 genotox: inconclusive; FLuc counter: inconclusive

What do the screens show for `Cc1ccc(C(=O)NC(=S)NCC(=O)c2ccccc2)cc1`?
KinaseGlo FLuc: -4.3%; SMN2 splice up: 25.1%; NPC1 prom act: 14.0%; Rab9 prom act: 24.7%; ELG1 genotox: 4.8%; FLuc counter: inconclusive

How did Cc1ccc(C2=NN=C(NC(=O)CSc3nncn3C)SC2)cc1 do in these assays?
KinaseGlo FLuc: 3.9%; SMN2 splice up: 8.91µM*; NPC1 prom act: 2.24µM*; Rab9 prom act: 1.41µM*; ELG1 genotox: inconclusive; FLuc counter: 2.39µM*

Results for Cc1cccc(NS(=O)(=O)c2ccc(Cl)cc2)n1 ?
NPC1 prom act: 10.8%; Rab9 prom act: -0.4%; ELG1 genotox: -4.6%; FLuc counter: -13.5%

Results for CCOC(=O)c1ccc(NC(=O)/C(C#N)=C/c2ccc(OC)cc2)cc1 ?
SMN2 splice up: -3.2%; FLuc counter: -1.0%

What do the screens show for `O=C(CSc1ccc(-c2cccc([N+](=O)[O-])c2)nn1)N1CCCC1`?
KinaseGlo FLuc: -4.6%; SMN2 splice up: -6.1%; NPC1 prom act: 1.4%; Rab9 prom act: 13.7%; ELG1 genotox: 8.3%; FLuc counter: -9.5%

Results for COc1cc(/C=N/n2cnnc2)ccc1OCc1ccc(C)cc1 ?
KinaseGlo FLuc: 1.3%; SMN2 splice up: 20.8%; NPC1 prom act: 4.6%; Rab9 prom act: 12.5%; ELG1 genotox: 23.1µM*; FLuc counter: inconclusive

How did Cc1ccc(C(=O)O/N=C(\N)c2ccccn2)cc1C do in these assays?
NPC1 prom act: 0.316µM*; Rab9 prom act: 0.501µM*; ELG1 genotox: 0.326µM*; FLuc counter: 0.0953µM*

What do the screens show for `CCOC(=O)c1cnc2c(-c3ccccc3)cnn2c1N`?
KinaseGlo FLuc: -6.5%; SMN2 splice up: 10µM*; NPC1 prom act: 0.631µM*; Rab9 prom act: 0.501µM*; ELG1 genotox: inconclusive; FLuc counter: 0.601µM*

What do the screens show for `CC(=O)N1CCN(Cc2nc3cc(NC(=O)c4ccc(Cl)cc4)ccc3n2C)CC1`?
KinaseGlo FLuc: 2.1%; SMN2 splice up: -45.0%; NPC1 prom act: -5.3%; Rab9 prom act: 1.8%; ELG1 genotox: -2.8%; FLuc counter: inconclusive

Results for Nc1nc(-c2ccc(Cl)cc2)cn1N ?
KinaseGlo FLuc: 2.8%; SMN2 splice up: -0.5%; NPC1 prom act: -3.3%; Rab9 prom act: 1.3%; ELG1 genotox: -1.8%; FLuc counter: -8.1%

Results for CC(C)(C)c1nnc(NC(=O)Nc2ccc(Cl)cc2)s1 ?
NPC1 prom act: inconclusive; Rab9 prom act: inconclusive; ELG1 genotox: -3.3%; FLuc counter: -2.5%

How did CCc1ccccc1NC(=O)CN(C)S(=O)(=O)c1cccc2nsnc12 do in these assays?
SMN2 splice up: -0.1%; FLuc counter: -4.3%

How did COCCNC(=O)c1cc2oc3ccccc3c2n1C do in these assays?
KinaseGlo FLuc: -1.4%; NPC1 prom act: 25.8%; Rab9 prom act: 3.16µM*; ELG1 genotox: inconclusive; FLuc counter: 9.53µM*
